# Source: PubChem BioAssay
# Sampled rows, rich in hits. Any-hit rate of the full collection: about 18%.
# KAT2A inh: qHTS Assay for Inhibitors of GCN5L2. GCN5L2 HAT assay, ThioGlo1 CoA-SH fluorescence. 390,000 tested, 0.21% active. Potency, µM (top dose mostly 58.9 µM), without a hit: at the top dose activity change, negative = inhibition, hits mostly inhibitors. AID 504327, 2011. Histone acetyltransferase KAT2A (Homo sapiens), Q92830
# Target sequence (Q92830 whole entry, looked up): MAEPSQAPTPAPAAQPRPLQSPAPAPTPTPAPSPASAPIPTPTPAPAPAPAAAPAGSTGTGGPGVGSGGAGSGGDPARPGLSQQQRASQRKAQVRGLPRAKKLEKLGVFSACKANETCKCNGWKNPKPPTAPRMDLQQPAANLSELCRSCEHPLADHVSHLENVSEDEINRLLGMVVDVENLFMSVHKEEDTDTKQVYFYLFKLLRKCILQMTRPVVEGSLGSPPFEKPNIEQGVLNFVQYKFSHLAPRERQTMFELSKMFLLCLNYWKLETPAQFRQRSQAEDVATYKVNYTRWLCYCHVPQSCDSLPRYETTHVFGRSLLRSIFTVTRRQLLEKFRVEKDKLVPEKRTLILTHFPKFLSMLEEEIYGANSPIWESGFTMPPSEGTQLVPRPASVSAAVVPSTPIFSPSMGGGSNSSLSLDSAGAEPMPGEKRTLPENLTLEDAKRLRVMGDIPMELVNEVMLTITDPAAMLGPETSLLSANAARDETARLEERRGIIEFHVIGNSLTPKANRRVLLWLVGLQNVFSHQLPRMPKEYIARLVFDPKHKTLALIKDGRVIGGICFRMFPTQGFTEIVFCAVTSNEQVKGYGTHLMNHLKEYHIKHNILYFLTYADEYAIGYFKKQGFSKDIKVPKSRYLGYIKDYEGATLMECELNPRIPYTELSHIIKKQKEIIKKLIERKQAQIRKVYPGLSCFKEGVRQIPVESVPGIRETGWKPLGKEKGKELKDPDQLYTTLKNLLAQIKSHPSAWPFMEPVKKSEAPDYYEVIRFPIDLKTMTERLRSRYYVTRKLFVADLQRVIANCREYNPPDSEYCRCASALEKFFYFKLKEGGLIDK
#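 Free CoA generated was detected with ThioGlo1 (50uM) fluorescence at Ex340nm/Em540nm, read immediately and after 20 min at room temperature. Enzyme, 20 nM in HEPES pH 7.5 buffer, saw compounds 15 min before adding 75uM H3(1-25) peptide and 70uM acetyl-CoA.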
# TDP1 cell CPT: qHTS for Inhibitors of human tyrosyl-DNA phosphodiesterase 1 (TDP1): qHTS in cells in presence of CPT; chicken DT40 Tdp1-/-;hTDP1 cells + 20 nM CPT, ATP luminescence, 48 h; Potency, µM (doses to about 46.2 µM), without a hit: top-dose activity change, negative = growth inhibition, hits mostly inhibitors; 420,000 tested, 12% active; AID 686979, 2013; also: nearly all actives have a fitted effect of over 55% in size
#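 Chicken DT40 Tdp1-/- cells stably complemented with human TDP1 were seeded at 400 cells/well in medium containing 20 nM camptothecin, exposed to pin-transferred compounds, and grown at 37 °C for at least 48 hr. Viability was read as ATP luminescence.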
# TDP1 inh: qHTS Assay for Inhibitors of Tyrosyl-DNA Phosphodiesterase (TDP1) | Tyrosyl-DNA phosphodiesterase 1 (Homo sapiens), Q9NUW8 | recombinant TDP1, AlphaScreen DNA substrate cleavage | Potency, µM (highest dose often 130 µM), for the others: at the highest dose activity change, negative = inhibition, hits mostly inhibitors | 350,000 tested, 0.28% active; also: nearly all actives have a fitted effect of over 40% in size
#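 Here, a 5' biotin and 3' phosphotyrosine-FITC DNA oligonucleotide reports Tdp1 activity: intact substrate bridges AlphaScreen beads, while cleavage leaves a 3' phosphate and drops signal. All incubations at room temperature.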
# PLK1 PBD inh: qHTS for Inhibitors of PLK1-PDB (polo-like kinase 1 - polo-box domain): Primary Screen; Serine/threonine-protein kinase PLK1 (Homo sapiens), P53350; Plk1 PBD binding of FITC phosphopeptide, fluorescence polarization; Potency, µM, inactives show max response, negative = inhibition, hits mostly inhibitors; 360,000 tested, 2.8% active; AID 720504, 2013; also: series mostly up to about 57 µM; nearly all actives have a fitted effect of over 65% in size
# VDR inh: Inhibitors of the vitamin D receptor (VDR): qHTS; Vitamin D3 receptor (Homo sapiens), P11473; VDR-SRC2-3 peptide fluorescence polarization, 2 h; Potency, µM, for inactives: max response, negative = inhibition, actives largely listed as inhibitors; 400,000 tested, 0.93% active; AID 504847, 2011
#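 Two reagent solutions held at 4 deg C in the dark were dispensed, compounds pinned at 23 nl, and the mixture incubated 2 h at room temperature. Read-out: fluorescence polarization of VDR–SRC2-3 peptide binding.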
# TDP1 cell noCPT: qHTS for Inhibitors of human tyrosyl-DNA phosphodiesterase 1 (TDP1): qHTS in cells in absence of CPT; DT40 Tdp1-/- hTDP1 cells, no CPT, ATP luminescence, 48 h; Potency, µM (titrated, usually from 46.2 µM), without a hit: at the highest dose activity change, negative = growth inhibition, most hits filed as inhibitors; 420,000 tested, 15% active; AID 686978, 2013; also: nearly all actives have a fitted effect of over 55% in size
#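 Chicken DT40 Tdp1-/- cells complemented with human TDP1, screened without camptothecin (DMSO vehicle only), 400 cells/well. Compounds pin-transferred, cells incubated at 37 °C for at least 48 hr. Growth read as ATP-dependent luminescence (CellTiter-Glo, 30 min at RT).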
# * hit, by the source's call; ? = inconclusive; . = no result given; [ ] = another dose, or the depositor's remark. Calls follow the shape of the dose curve; as a rule, active = well fitted curve in the direction sought with a large enough effect; inconclusive = small, poorly fitted or top-dose-only effect, or another doubt; inactive = no such curve, though single readings can be large; an effect the other way counts as inactive or inconclusive. % is scaled to controls: 0 for no effect and ±100 for the full control effect; potency is read from the fitted curve at half-maximal effect.
SMILES,KAT2A inh,TDP1 cell CPT,TDP1 inh,PLK1 PBD inh,VDR inh,TDP1 cell noCPT
O=C(NCc1cccnc1)C(=O)NCC(c1ccco1)N1CCN(c2ccc(F)cc2)CC1 (stereo not given),1.6%,23.1µM*,-1.2%,-9.5%,-1.4%,16.4µM*
CCCn1c(SCC(=O)N2CCc3ccccc3C2)nc(O)cc1=O,-7.9%,-12.3%,0.2%,-23.8%,-13.4%,-4.9%
CC(C)(C)C1CCc2[nH]c3ccccc3c(=O)c2C1 (stereo not given),-9.0%,23.1µM*,4.0%,-10.7%,-0.1%,20.6µM*
COc1cccc(C2c3c(ncn(-c4ccccc4C(C)(C)C)c3=N)Oc3ccc4ccccc4c32)c1 (stereo not given),.,.,4.4%,.,.,.
Cc1cccc(C(=O)N2N=C(c3ccc(NS(C)(=O)=O)cc3)CC2c2cccs2)c1 (stereo not given),-7.8%,23.1µM*,.,-18.6%,2.3%,-19.3%
CC1CCCCN1C(=O)C1COc2ccccc2O1 (stereo not given),-4.2%,3.0%,-2.5%,-4.3%,24.0%,-17.3%
Cc1ccc2oc(=O)c3cc(C(=O)Nc4ccc(C)c(F)c4)sc3c2c1,-4.3%,4.0%,1.2%,.,-24.8%,-4.5%
Cc1cc(C)n(-c2ccccc2C#N)n1,-15.8%,7.8%,0.0%,-2.7%,-13.4%,-3.2%
O=C(NCc1ccccc1)C1=C[C@H](c2ccc3c(c2)OCO3)C[C@H](OCc2ccc(CO)cc2)O1,.,6.51µM*,.,-14.2%,-16.9%,?
COC1=C(Nc2ccccc2)C(=O)c2ccccc2C1=O,0.1%,11.6µM*,0.0%,-2.5%,44.7µM*,11.6µM*
CCCc1c(-c2ccc(F)cc2)ncn1CCc1ccccc1OC,.,?,.,-2.0%,.,16.4µM*
CCOc1ccc(OCC)c(NC(=O)CCS(=O)(=O)c2ccc(Br)s2)c1,1.4%,-19.3%,1.0%,-28.9%,-8.0%,-19.9%
O=C(C[n+]1c(Cl)cc(Cl)c2ccccc21)c1ccccc1,.,4.47µM*,.,.,.,6.31µM*
CN1C(C(=O)c2ccccc2)=C(NC(=O)c2ccccc2Br)c2ccccc2S1(=O)=O,-2.4%,11.6µM*,6.1%,.,8.2%,6.51µM*
CCc1nc(SCC(=O)Nc2ccc(N(C)C)cc2)n[nH]1,2.0%,4.61µM*,7.8%,2.3%,-17.1%,4.61µM*
COc1ccccc1NC(=O)CSC1=Nc2ccccc2C2=NC(CC(=O)NCCc3ccccc3)C(=O)N12 (stereo not given),-4.2%,?,-2.5%,.,9.7%,?
CC[C@@]1(C(=O)OC)N[C@H](CN(C)S(=O)(=O)c2ccc(C(F)(F)F)cc2)[C@@H]2C(=O)N(C)C(=O)[C@@H]21,1.8%,-1.5%,-0.2%,-10.4%,-19.5%,-12.7%
CC1(C)CC(=O)c2cc(-c3nc(-c4ccc(Cl)cc4)cs3)c(=O)n(-c3ccc(Cl)cc3)c2C1,-4.8%,-10.6%,-3.6%,.,-12.3%,-7.8%
COc1cc2c(cc1OC)C(c1cc(-c3cc(Cl)ccc3Cl)oc1C)=NCC2,.,1.26µM*,.,.,.,1µM*
Cc1cc2nc(C)c(=O)n(C)c2cc1C,-2.2%,?,7.9%,13.4µM*,?,?
CC(=O)C1=C(C)Nc2ncnn2C1c1cccc(Br)c1 (stereo not given),16.7%,6.2%,.,-5.7%,-0.8%,-26.1%
O=C1NC[C@@H](CCCCN2CCN(CCc3ccc(O)cc3)C(=O)C2=O)N(CCc2ccc(O)cc2)C1=O,.,-1.4%,.,1.3%,.,-14.0%
Cc1ccc2nc(-c3c[nH]c4ccccc34)c(Nc3ccccc3C)n2c1,-8.5%,16.4µM*,6.4%,.,-15.1%,3.26µM*
COc1cc(CN2CCCC(C(=O)Nc3cccc(-n4cccn4)c3)C2)ccc1F (stereo not given),-28.6%,?,3.8%,0.0%,15.9%,25.9µM*
COc1ccccc1C(=O)Nc1cccc(C(=O)OCc2cc(=O)n3cc(C)sc3n2)c1,-7.0%,-8.1%,3.8%,.,-1.3%,-20.3%
SMILES,KAT2A inh,TDP1 cell CPT,TDP1 inh,PLK1 PBD inh,VDR inh,TDP1 cell noCPT
CC1(Cc2ccc(C(F)(F)F)o2)C(=O)Nc2cc(-c3ccc(F)cc3F)ccc21 (stereo not given),.,?,.,4.6%,.,4.61µM*
CC(C)(C)C(=O)Nc1ccc(S(=O)(=O)N2CCCC2)cc1,1.6%,3.2%,4.2%,-23.6%,7.2%,-13.6%
CN(C)c1ccc(-c2ccc3ncnc(-n4ccnc4)c3c2)cc1,25.1µM*,?,.,.,15.8µM*,?
CCOc1ccc(NC(=O)CN(C)C(=O)C2CCN(C(=O)c3ccc(Cl)cc3)CC2)cc1OCC,-5.9%,-6.1%,0.3%,-16.6%,19.0%,-11.0%
CCC(C)Sc1c(C(C)C)cnc2c1c(=O)n(C)c(=O)n2C (stereo not given),-7.9%,23.1µM*,2.7%,.,5.1%,13µM*
CCN(CC)CCCn1c2c(c(SCC(=O)N3CCCc4ccccc43)nc1=O)CCC2,1.6%,?,.,-5.2%,7.3%,-17.4%
COc1ccccc1-c1nc(-c2ccccn2)no1,-3.7%,13µM*,-1.0%,4.9%,4.5%,13µM*
CSc1ccc(C(=S)N2CCN(Cc3ccccc3)CC2)cc1,-4.0%,-20.7%,10.1%,21.2µM*,-18.9%,?
CC(C)c1c(C(=O)N(C)CC2CCCN(C)C2)cnn1-c1nccc(-c2cccs2)n1 (stereo not given),.,?,.,.,.,-17.9%
NS(=O)(=O)c1ccc(CNC(=O)c2csc3c2CCCC3)cc1,4.2%,-20.0%,2.5%,-25.2%,-8.0%,-28.9%
O=C(CSC1=Nc2ccccc2C2=NC(Cc3ccccc3)C(=O)N12)Nc1ccccc1C(F)(F)F (stereo not given),-4.7%,?,6.2%,.,3.6%,25.9µM*
CC(=O)Nc1cc(-c2cccc(C(=O)NCCN(C)C)c2)cn2c(-c3ccc(S(C)(=O)=O)cc3)cnc12,.,4.6%,.,-15.3%,.,-29.0%
COCCSc1nnc(NC(=O)CCS(=O)(=O)c2ccccc2)s1,0.8%,7.31µM*,4.6%[0.0935 µM],0.1%,31.6%,13µM*
NNC(=O)c1sccc1OCc1ccc(F)cc1,-4.7%,7.5%,1.6%,-4.9%,-11.2%,?
COc1ccc(C(CC(=O)c2ccc(C)cc2)Sc2ccccc2N)cc1 (stereo not given),.,23.1µM*,.,-21.4%,.,?
